The source made the active and inactive calls. How the source made its calls: active means hit-call score of the fitted dose curve at least 0.9, where 1 is the maximum; inactive means score below 0.9.
Tests used:
[1] = read-out: Macrophage colony-stimulating factor (MCSF), CSF1 (gene 1435); experiment: BSK_CASM3C_MCSF: BioMAP Diversity Plus: CASM3C Assay for Macrophage colony-stimulating factor (MCSF) Biomarker Activity (AID 2283044); details: primary human coronary artery smooth muscle cells; actives raise or lower the signal;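 further: M-CSF protein amount quantified by ELISA after 24 h exposure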
[2] = read-out: Low-density lipoprotein receptor (LDLR), LDLR (gene 3949); experiment: BSK_CASM3C_LDLR: BioMAP Diversity Plus: CASM3C Assay for Low-density lipoprotein receptor (LDLR) Biomarker Activity (AID 2283045); details: primary human coronary artery smooth muscle cells; actives raise or lower the signal;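 further: LDLR protein level on the cell surface quantified by ELISA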
[3] = read-out: Monocyte Chemoattractant Protein-1 (MCP1), CCL2 (gene 6347); experiment: BSK_CASM3C_MCP1: BioMAP Diversity Plus: CASM3C Assay for Monocyte Chemoattractant Protein-1 (MCP1) Biomarker Activity (AID 2283046); details: primary human coronary artery smooth muscle cells; actives raise or lower the signal;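 further: MCP-1 level quantified by ELISA 24 h after dosing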
[4] = BSK_CASM3C_Proliferation: Cell Proliferation Assessment in the BioMAP Diversity Plus: CASM3C Assay (AID 2283047); details: primary human coronary artery smooth muscle cells;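 further: sulforhodamine B total protein stain as relative cell number at 560 nm; sub-confluent cells exposed 48 h before staining; fitted both ways against DMSO so gain or loss of cell number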
[5] = read-out: Monokine induced gamma interferon (MIG), CXCL9 (gene 4283); experiment: BSK_CASM3C_MIG: BioMAP Diversity Plus: CASM3C Assay for Monokine induced gamma interferon (MIG) Biomarker Activity (AID 2283048); details: primary human coronary artery smooth muscle cells; actives raise or lower the signal;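 further: MIG protein level measured by ELISA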
[6] = read-out: serum amyloid A (SAA), SAA1 (gene 6288); experiment: BSK_CASM3C_SAA: BioMAP Diversity Plus: CASM3C Assay for serum amyloid A (SAA) Biomarker Activity (AID 2283049); details: primary human coronary artery smooth muscle cells; actives raise or lower the signal;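 further: SAA protein level quantified by ELISA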
[7] = BSK_CASM3C_SRB: Viability Assessment in the BioMAP Diversity Plus: CASM3C Assay (AID 2283050); details: primary human coronary artery smooth muscle cells;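 further: total protein by SRB staining as cytotoxicity measure in parallel cultures; cells exposed to compound for 24 h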
[8] = read-out: Thrombomodulin, THBD (gene 7056); experiment: BSK_CASM3C_Thrombomodulin: BioMAP Diversity Plus: CASM3C Assay for Thrombomodulin Biomarker Activity (AID 2283051); details: primary human coronary artery smooth muscle cells; actives raise or lower the signal;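 further: thrombomodulin protein level measured by ELISA 24 h after dosing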
[9] = read-out: Tissue Factor, F3 (gene 2152); experiment: BSK_CASM3C_TissueFactor: BioMAP Diversity Plus: CASM3C Assay for Tissue Factor Biomarker Activity (AID 2283052); details: primary human coronary artery smooth muscle cells; actives raise or lower the signal;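 further: cell surface tissue factor protein level read by ELISA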
[10] = read-out: Interferon-gamma inducible Protein 10 (IP10), CXCL10 (gene 3627); experiment: BSK_hDFCGF_IP10: BioMAP Diversity Plus: hDFCGF Assay for Interferon-gamma inducible Protein 10 (IP10) Biomarker Activity (AID 2283053); details: primary human foreskin fibroblasts; actives raise or lower the signal
Method in brief: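 Primary foreskin fibroblasts, human; 24 h compound exposure; IP-10 by ELISA; bidirectional fit vs DMSO.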

Measured: AC50

CCCCCCCCCCCC[N+](C)(C)C
active: [1] 16.2 µM | [2] 21.2 µM | [3] 27.1 µM | [4] 12.9 µM | [5] 33.3 µM | [6] 26 µM | [7] 27.6 µM | [9] 4.09 µM | [10] 22.2 µM
inactive: [8]

CCCCCCCCCCCCO
active: [1] 31.2 µM | [3] 34.7 µM | [4] 32.6 µM | [5] 31.3 µM | [6] 29.4 µM | [9] 32.3 µM | [10] 29.3 µM
inactive: [2] | [7] | [8]

O=C(Nc1ccc(Cl)cc1)Nc1ccc(Cl)c(Cl)c1
inactive: [3] | [5] | [8]
active: [1] 12.3 µM | [2] 7.14 µM | [4] 5 µM | [6] 12.6 µM | [7] 10.6 µM | [9] 9.41 µM | [10] 0.148 µM

Cc1ncc(CO)c(CO)c1O
inactive: all assays above

CN(C)c1ccc(C(=C2C=CC(=[N+](C)C)C=C2)c2ccc(N(C)C)cc2)cc1
inactive: [8]
active: [1] 6.36 µM | [2] 5.4 µM | [3] 1.07 µM | [4] 2.06 µM | [5] 8.07 µM | [6] 0.822 µM | [7] 7.66 µM | [9] 1.49 µM | [10] 4.07 µM

CCCCCCCCOc1ccc(C(=O)c2ccccc2)c(O)c1
inactive: all assays above

Cc1occc1C(=O)Nc1ccc(C(=O)N2CCC(F)(F)/C(=C\C(=O)N3CCC(N4CCCCC4)CC3)c3ccccc32)cc1
active: [2] 10.8 µM
inactive: all other assays above

Clc1ccccc1C(c1ccccc1)(c1ccccc1)n1ccnc1
active: [1] 32.6 µM | [2] 36.9 µM | [3] 34.4 µM | [4] 22.5 µM | [5] 39.2 µM | [6] 27.1 µM | [7] 29.1 µM | [8] 4.88 µM | [9] 20 µM | [10] 9.81 µM

C[C@]12CC[C@@H]3c4ccc(O)cc4CC[C@H]3[C@@H]1CCC2=O
inactive: all assays above

CCN(Cc1cccc(S(=O)(=O)O)c1)c1ccc(C(=C2C=CC(=[N+](CC)Cc3cccc(S(=O)(=O)O)c3)C=C2)c2ccccc2S(=O)(=O)[O-])cc1
active: [10] 18.8 µM
inactive: all other assays above

Cc1cc(F)ccc1-c1cc(N2CC[C@@H](O)[C@H]2CO)ncc1N(C)C(=O)C(C)(C)c1cc(C(F)(F)F)cc(C(F)(F)F)c1
active: [1] 26.1 µM | [2] 24.4 µM | [3] 31 µM | [4] 28.3 µM | [5] 30.1 µM | [6] 31.7 µM | [7] 29.2 µM | [9] 22 µM | [10] 14.9 µM
inactive: [8]

O=c1ccc2ccccc2o1
active: [6] 0.148 µM
inactive: all other assays above

Cc1ccc(C(C)C)cc1
inactive: all assays above

Cc1cccc2ccccc12
inactive: all assays above

O=C(O)Cn1c(=O)n(Cc2ccc(Br)cc2F)c(=O)c2ccc(Cl)cc21
inactive: all assays above

O=c1c(-c2ccc(O)cc2)coc2cc(O)cc(O)c12
active: [3] 28.6 µM | [4] 11.7 µM | [6] 20 µM | [10] 20 µM
not listed: [8]
inactive: all other assays above

O=C(O)c1ccccc1-n1cc(C(=O)O)c(=O)c2cc(Nc3c(F)cc(F)cc3Cl)c(Cl)cc21
inactive: all assays above

CCCCCCCCN(C)CCCCCCCC
inactive: all assays above

Cc1ccc2oc(CN(Cc3ccccc3)C(=O)Nc3c(F)cc(F)cc3F)c(-c3ccc(Cl)cc3)c2c1
active: [10] 5.68 µM
inactive: all other assays above
